# PubChem BioAssay (EPA / NIEHS)
# Results filed as inconclusive are left out. Active and inactive are the calls of the source. Rule for the calls: active = hit-call score of the fitted dose curve at least 0.9, where 1 is the maximum; inconclusive = response in the unintended direction; inactive = score below 0.9.
# Legend:
# [1] = molecular target: Androgen Receptor/SRC-1 Co-activator, AR (gene 367) (UniProt P10275); experiment: OT_AR_ARSRC1_0960: Odyssey Thera (OT) 16-hour HEK293T Protein-Complementation Assay for Androgen Receptor/SRC-1 Co-activator (AID 2283353);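 note: actives raise the signal above DMSO so potency reflects increased AR and SRC-1 complex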
# Method in brief: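 HEK293T cells stably expressing AR and SRC-1 fused to split Venus YFP fragments via (Gly4Ser)2 linkers were dosed for 16 h. Nuclear/cytoplasmic fluorescence ratio at 488 nm, ≥400 cells per image, fitted for gain of signal versus DMSO.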
# [2] = molecular target: Androgen Receptor/SRC-1 Co-activator, AR (gene 367) (UniProt P10275); experiment: OT_AR_ARSRC1_0480: Odyssey Thera (OT) 8-hour HEK293T Protein-Complementation Assay for Androgen Receptor/SRC-1 Co-activator (AID 2283354);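 note: hits raise the complementation signal above DMSO so AC50 marks enhancers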
# Method in brief: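 Measures AR/SRC-1 binding by Venus YFP fragment complementation in HEK293T stable lines at 8 h post-dose. Imaging quantifies the 488nm nucleus/cytoplasm ratio in ≥400 cells; DMSO defines baseline.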
# [3] = molecular target: Estrogen receptor beta (Homo sapiens) (UniProt Q92731); experiment: OT_ER_ERbERb_0480: Odyssey Thera (OT) 8-hour HEK293T Protein-Complementation Assay for Estrogen Receptor-beta/-beta Homodimer (AID 2283357);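 note: active means signal gain over DMSO baseline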
# Method in brief: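 Cells (HEK293T, stable ER-beta LBD PCA pair) are treated 8 hours, fixed and Draq5-stained; signal is fluorescence intensity increase relative to vehicle, fitted in the gain direction.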
# [4] = molecular target: Retinoic acid receptor alpha (Homo sapiens) (UniProt P10276); experiment: NVS_NR_hRAR_Antagonist: NovaScreen (NVS) Nuclear Receptor Binding Assay for human Retinoic Acid Alpha Receptor Antagonism (RAR) (AID 2283358)
# Method in brief: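 TR-FRET, cell-free, antagonist format; 2 h incubation after dosing; DMSO = baseline; signal loss fitted; 25 uM duplicate primary, then conc. series.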
# [5] = molecular target: T1, Estrogen receptor (Homo sapiens) + Estrogen receptor beta (Homo sapiens) (UniProt P03372+Q92731); experiment: OT_ER_ERaERb_0480: Odyssey Thera (OT) 8-hour HEK293T Protein-Complementation Assay for Estrogen Receptor-alpha/-beta Heterodimer (AID 2283352)
# Method in brief: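 Human HEK293T cells were treated for 8 hours and receptor heterodimerisation was detected through reconstitution of a fluorescent reporter split between ER-alpha and ER-beta ligand-binding domains. Activity was analysed as gain of signal against DMSO.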
# [6] = molecular target: T1, Estrogen receptor (Homo sapiens) + Estrogen receptor beta (Homo sapiens); experiment: OT_ER_ERaERb_1440: Odyssey Thera (OT) 24-hour HEK293T Protein-Complementation Assay for Estrogen Receptor-alpha/-beta Homodimer (AID 2283356);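 note: heteromer of ER alpha and ER beta binding domains; hits raise reporter fluorescence and both agonists and antagonists give an increase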
# Method in brief: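 24 h exposure; HEK293T PCA cells with ERα/ERβ LBD fragments; signal rise in nuclear or whole-cell fluorescence over vehicle.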
# [7] = molecular target: PGR (gene 5241) (UniProt P06401); experiment: NVS_NR_hPR: NovaScreen (NVS) Nuclear Receptor Binding Assay for human Progestron Receptor (PR) (AID 2283360);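 note: active means loss of bound radioligand signal versus DMSO baseline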
# Method in brief: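 Cell-free radioligand binding using receptor protein extracted from T47D cells, read by scintillation counting 18 hours after dosing. Loss of signal relative to DMSO baseline indicates displacement; primary screen single concentration 25 uM in duplicate, actives followed in concentration series.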
# [8] = molecular target: rat Mineralocorticoid Receptor (MR), Nr3c2 (gene 25672) (UniProt P22199); experiment: NVS_NR_rMR: NovaScreen (NVS) Nuclear Receptor Binding Assay for rat Mineralocorticoid Receptor (MR) (AID 2283355)
# Method: NVS_NR_rMR is a biochemical, single-readout assay that uses extracted gene-proteins from Adrenalectomized rat brain supernatant in a tissue-based cell-free assay. Measurements were taken 24 hours after chemical dosing in a 96-well plate.NVS_NR_rMR is one of one assay component(s) measured or calculated from the NVS_NR_rMR assay. It is designed to make measurements of radioligand binding, a form of binding reporter, as detected with scintillation counting signals by Lysate-based radiodetection technology.Data from the assay component NVS_NR_rMR was analyzed into 1 assay endpoint. This assay endpoint, NVS_NR_rMR, was analyzed in the positive analysis fitting direction relative to DMSO as the negative control and baseline of activity. […] Furthermore, this assay endpoint can be referred to as a primary readout, because the performed assay has only produced 1 assay endpoint. […]
# Binding assays used specific radioligands (tritiated, iodinated) with non-radioactive competitive displacement ligands in agonist or antagonist protocols (as indicated) and various reference compounds and inhibitors to titrate specific binding to receptors and transporters. Most enzyme assays (CYPs, kinases, phosphatases, proteases, HDACs) used recombinant protein and specific substrates (fluorescence mostly, some colorimetric and radioactive) and inhibitors, followed by a biochemical separation of substrate and product. […]
# [9] = molecular target: Retinoic acid receptor alpha (Homo sapiens) (UniProt P10276); experiment: NVS_NR_hRARa_Agonist: NovaScreen (NVS) Nuclear Receptor Binding Assay for human Retinoic Acid Alpha Receptor Agonism (RAR) (AID 2283361)
# Method in brief: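 Readout is time-resolved fluorescence resonance energy transfer after a 2 h exposure of cell-free extracted receptor protein. Initial testing used 25 uM in duplicate, with concentration-response follow-up for active chemicals.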
# T1 sequence (P03372 whole entry, looked up, the tested form may be a part): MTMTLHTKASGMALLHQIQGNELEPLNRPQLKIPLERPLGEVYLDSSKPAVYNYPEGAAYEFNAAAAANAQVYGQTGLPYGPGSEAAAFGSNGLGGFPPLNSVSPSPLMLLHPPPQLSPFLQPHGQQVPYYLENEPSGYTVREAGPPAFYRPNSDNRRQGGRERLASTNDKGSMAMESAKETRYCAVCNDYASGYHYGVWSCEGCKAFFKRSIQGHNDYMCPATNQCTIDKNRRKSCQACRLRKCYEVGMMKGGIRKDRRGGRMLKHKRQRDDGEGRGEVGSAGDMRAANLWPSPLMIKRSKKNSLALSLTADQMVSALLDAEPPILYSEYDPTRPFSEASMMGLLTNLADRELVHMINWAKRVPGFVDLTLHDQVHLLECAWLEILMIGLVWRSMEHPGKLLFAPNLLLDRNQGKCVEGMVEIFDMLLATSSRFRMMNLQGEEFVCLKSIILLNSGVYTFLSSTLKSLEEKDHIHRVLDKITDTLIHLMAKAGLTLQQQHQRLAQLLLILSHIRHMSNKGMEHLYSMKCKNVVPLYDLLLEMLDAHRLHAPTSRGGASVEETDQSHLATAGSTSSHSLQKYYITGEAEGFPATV
# T1 sequence (Q92731 whole entry, looked up, the tested form may be a part): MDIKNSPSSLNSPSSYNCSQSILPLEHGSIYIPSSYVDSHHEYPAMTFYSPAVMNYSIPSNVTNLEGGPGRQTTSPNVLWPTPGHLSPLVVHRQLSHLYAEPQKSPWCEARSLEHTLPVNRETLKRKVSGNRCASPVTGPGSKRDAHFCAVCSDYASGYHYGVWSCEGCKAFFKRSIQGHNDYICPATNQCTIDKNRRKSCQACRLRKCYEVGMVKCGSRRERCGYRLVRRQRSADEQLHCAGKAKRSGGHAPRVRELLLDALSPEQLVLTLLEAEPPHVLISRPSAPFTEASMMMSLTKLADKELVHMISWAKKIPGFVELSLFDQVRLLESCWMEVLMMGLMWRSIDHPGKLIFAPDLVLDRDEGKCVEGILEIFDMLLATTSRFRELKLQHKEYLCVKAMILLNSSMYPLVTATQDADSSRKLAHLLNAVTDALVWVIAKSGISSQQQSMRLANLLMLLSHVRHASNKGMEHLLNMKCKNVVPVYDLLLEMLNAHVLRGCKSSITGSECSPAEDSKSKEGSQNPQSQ
# PGR (gene 5241), sequence (P06401 whole entry, looked up): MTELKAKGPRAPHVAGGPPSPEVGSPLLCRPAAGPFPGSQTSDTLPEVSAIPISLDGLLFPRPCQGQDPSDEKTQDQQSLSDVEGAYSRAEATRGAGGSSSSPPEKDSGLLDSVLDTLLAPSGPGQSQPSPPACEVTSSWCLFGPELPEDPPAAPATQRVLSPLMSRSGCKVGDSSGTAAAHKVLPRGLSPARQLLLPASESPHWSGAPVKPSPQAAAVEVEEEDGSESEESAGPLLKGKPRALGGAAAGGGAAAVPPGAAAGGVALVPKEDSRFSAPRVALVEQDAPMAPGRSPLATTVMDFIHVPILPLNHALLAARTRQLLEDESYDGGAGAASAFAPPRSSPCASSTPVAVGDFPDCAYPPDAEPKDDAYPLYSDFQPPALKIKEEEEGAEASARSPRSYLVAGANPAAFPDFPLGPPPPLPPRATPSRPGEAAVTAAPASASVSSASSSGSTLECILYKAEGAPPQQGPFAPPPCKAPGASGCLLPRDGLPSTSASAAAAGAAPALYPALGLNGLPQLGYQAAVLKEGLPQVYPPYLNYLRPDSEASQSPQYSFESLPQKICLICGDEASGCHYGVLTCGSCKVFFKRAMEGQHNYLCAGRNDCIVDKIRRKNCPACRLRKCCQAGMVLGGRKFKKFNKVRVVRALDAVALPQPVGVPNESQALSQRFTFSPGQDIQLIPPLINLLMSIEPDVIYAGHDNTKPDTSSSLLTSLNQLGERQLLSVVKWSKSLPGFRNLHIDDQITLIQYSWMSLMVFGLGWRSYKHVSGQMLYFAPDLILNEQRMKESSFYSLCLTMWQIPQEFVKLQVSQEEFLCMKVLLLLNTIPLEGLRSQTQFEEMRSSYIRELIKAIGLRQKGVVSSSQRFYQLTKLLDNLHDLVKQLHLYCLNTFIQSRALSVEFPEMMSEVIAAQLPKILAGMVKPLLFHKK
# Estrogen receptor beta (Homo sapiens), sequence (Q92731 whole entry, looked up, the tested form may be a part): as the sequence (Q92731 whole entry, looked up, the tested form may be a part) above
# Androgen Receptor/SRC-1 Co-activator, AR (gene 367), sequence (P10275 whole entry, looked up, the tested form may be a part): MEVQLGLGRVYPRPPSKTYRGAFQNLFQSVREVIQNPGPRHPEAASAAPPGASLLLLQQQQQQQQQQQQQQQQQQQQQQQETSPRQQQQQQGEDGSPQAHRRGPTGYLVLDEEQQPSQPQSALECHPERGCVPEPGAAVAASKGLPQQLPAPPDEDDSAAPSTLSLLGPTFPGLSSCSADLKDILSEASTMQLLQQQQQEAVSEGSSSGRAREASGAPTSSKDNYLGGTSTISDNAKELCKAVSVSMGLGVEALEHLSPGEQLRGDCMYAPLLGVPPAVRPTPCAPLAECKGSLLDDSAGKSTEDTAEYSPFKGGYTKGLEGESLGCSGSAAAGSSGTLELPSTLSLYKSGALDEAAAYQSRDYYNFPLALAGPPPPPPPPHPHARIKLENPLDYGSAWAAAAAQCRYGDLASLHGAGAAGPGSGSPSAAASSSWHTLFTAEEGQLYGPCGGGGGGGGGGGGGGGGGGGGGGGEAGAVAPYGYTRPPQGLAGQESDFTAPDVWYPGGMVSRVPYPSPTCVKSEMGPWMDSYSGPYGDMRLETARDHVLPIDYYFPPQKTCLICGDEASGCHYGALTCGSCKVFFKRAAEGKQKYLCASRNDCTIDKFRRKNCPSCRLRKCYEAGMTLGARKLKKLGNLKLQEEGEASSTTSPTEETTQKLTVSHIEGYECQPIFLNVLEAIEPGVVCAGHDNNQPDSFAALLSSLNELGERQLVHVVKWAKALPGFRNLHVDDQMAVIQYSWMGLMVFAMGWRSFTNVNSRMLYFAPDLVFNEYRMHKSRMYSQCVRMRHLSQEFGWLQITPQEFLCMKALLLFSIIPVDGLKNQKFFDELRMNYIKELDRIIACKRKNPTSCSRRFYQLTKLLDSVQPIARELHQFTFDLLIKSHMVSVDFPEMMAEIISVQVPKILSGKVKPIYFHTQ
# Retinoic acid receptor alpha (Homo sapiens), sequence (P10276 whole entry, looked up): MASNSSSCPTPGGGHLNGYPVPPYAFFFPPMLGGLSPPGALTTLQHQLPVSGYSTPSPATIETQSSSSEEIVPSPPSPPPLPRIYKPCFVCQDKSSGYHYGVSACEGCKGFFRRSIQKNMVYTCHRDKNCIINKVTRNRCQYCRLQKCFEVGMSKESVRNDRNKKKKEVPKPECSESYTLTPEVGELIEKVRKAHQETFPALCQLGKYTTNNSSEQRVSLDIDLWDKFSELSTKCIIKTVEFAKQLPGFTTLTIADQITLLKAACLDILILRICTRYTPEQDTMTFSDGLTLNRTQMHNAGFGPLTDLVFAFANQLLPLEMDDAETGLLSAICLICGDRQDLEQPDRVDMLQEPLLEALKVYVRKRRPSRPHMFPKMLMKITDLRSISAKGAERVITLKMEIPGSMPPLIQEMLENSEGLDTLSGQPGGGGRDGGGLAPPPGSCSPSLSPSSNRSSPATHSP
# rat Mineralocorticoid Receptor (MR), Nr3c2 (gene 25672), sequence (P22199 whole entry, looked up): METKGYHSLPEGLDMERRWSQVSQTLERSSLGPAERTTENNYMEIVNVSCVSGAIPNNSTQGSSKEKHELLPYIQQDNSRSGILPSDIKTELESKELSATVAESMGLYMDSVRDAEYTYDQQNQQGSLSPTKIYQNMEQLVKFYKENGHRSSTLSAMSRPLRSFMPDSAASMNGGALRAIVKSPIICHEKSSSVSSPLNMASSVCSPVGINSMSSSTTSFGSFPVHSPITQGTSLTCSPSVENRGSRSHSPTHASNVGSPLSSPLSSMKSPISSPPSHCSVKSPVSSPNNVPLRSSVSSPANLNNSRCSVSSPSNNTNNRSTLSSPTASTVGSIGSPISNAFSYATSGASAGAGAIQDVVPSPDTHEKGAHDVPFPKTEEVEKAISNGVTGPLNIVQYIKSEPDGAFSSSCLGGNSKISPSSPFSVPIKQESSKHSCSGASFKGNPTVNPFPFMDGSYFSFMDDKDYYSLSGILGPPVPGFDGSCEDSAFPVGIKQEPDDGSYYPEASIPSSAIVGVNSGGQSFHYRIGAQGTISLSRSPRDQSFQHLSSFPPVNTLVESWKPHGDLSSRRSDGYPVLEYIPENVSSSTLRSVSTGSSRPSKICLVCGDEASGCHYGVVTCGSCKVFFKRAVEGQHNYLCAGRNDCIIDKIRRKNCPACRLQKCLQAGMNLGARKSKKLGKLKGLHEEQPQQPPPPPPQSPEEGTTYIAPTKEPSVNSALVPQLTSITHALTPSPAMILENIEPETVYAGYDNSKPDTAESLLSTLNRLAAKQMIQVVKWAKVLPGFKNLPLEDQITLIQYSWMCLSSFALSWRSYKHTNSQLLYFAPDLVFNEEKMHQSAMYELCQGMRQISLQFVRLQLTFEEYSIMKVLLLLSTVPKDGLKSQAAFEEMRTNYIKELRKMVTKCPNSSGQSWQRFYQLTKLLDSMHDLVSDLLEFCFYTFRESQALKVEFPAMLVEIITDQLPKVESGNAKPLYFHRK
compound,measurement,setting,value
N#CSCSC#N,AC50,[1],15.5 µM (active)
same,AC50,[2],18.2 µM (active)
same,outcome,[3],inactive
same,outcome,[4],inactive
CNC(=O)ON=C(SC)C(=O)N(C)C,outcome,[5],inactive
same,outcome,[1],inactive
same,outcome,[2],inactive
same,outcome,[6],inactive
same,outcome,[3],inactive
same,outcome,[4],inactive
same,outcome,[7],inactive
CCOP(=S)(OCC)Oc1ccc([N+](=O)[O-])cc1,outcome,[8],inactive
same,AC50,[7],14.6 µM (active)
CCc1cccc(CC)c1N(COC)C(=O)CCl,AC50,[1],32 µM (active)
same,outcome,[2],inactive
same,outcome,[6],inactive
CC(C)=CC1C(C(=O)OCN2C(=O)C3=C(CCCC3)C2=O)C1(C)C (stereo not given),AC50,[1],78.6 µM (active)
same,AC50,[2],77.5 µM (active)
C#CCC1=C(C)C(OC(=O)C2C(C=C(C)C)C2(C)C)CC1=O (stereo not given),outcome,[3],inactive
CCOC(=O)COc1cc(-c2nn(C)c(OC(F)F)c2Cl)c(F)cc1Cl,outcome,[1],inactive
same,outcome,[2],inactive
same,outcome,[9],inactive
Nc1c(Cl)cc([N+](=O)[O-])cc1Cl,outcome,[5],inactive
same,outcome,[1],inactive
same,outcome,[2],inactive
same,outcome,[6],inactive
same,outcome,[3],inactive
same,outcome,[4],inactive
O=C(O)c1cc(Oc2ccc(C(F)(F)F)cc2Cl)ccc1[N+](=O)[O-],outcome,[3],inactive
CSc1nc(NC(C)C)nc(NC(C)C)n1,outcome,[5],inactive
same,outcome,[6],inactive
same,outcome,[3],inactive
CCCCOC(=O)c1ccccc1C(=O)O,outcome,[1],inactive
same,outcome,[2],inactive
same,outcome,[3],inactive
same,outcome,[4],inactive
Nc1nc(N)nc(NC2CC2)n1,outcome,[3],inactive
CCC(=O)Nc1ccc(Cl)c(Cl)c1,outcome,[1],inactive
same,outcome,[2],inactive
CCCSP(=O)(OCC)SCCC,outcome,[1],inactive
same,outcome,[7],inactive
CCCCOC(=O)[C@@H](C)Oc1ccc(Oc2ccc(C#N)cc2F)cc1,outcome,[5],inactive
same,outcome,[6],inactive
same,outcome,[3],inactive
Cc1ccn2nc(S(=O)(=O)Nc3c(F)cccc3F)nc2n1,outcome,[3],inactive
